Reference: PubChem BioAssay
For part of these data: Results with a measured potency or affinity are listed apart. Activity calls are given as the source filed them.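 The calls were made as follows, unless noted: active = primary screen inhibitor hit that blocks the TRPC4 channel at some tested dose, yielding a dose curve; inactive = the rest.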

Legend:
[1] = test system: TRPC4 beta (transient receptor potential cation channel C4), mouse; assay: activators of mouse TRPC4 channel, confirmation, cell-based, Fluo4 calcium, HEK293 TRPC4beta/mu-opioid, duplicates, 10 µM (AID 2426;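 active = fluorescence ratio normalized to control raised more than 50% in primary screen plus both repeat runs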;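 as to activation: percent rise of integrated ratio over buffer wells lacking compound which define 0%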); details: Fluo4 calcium fluorescence, at 10 µM; hits give high values
[2] = test system: transient receptor potential cation channel C4 beta (TRPC4), mouse; assay: activators of mouse TRPC4 channel, confirmation, cell-based, second round, Fluo4, HEK293 TRPC4beta/mu-opioid, 1 µM (AID 2461;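 active = primary screen active and over 50% activation in each of two duplicate runs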); details: Fluo4 calcium fluorescence, at 1 µM; hits give high values
[3] = test system: TRPC4 (transient receptor potential cation channel C4 beta), mouse; assay: positive allosteric modulators of mouse TRPC4, confirmation, cell-based, second round, Fluo-4, HEK293 TRPC4beta/mu-opioid, 1 µM (AID 2554;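 active = primary screen hit whose fluorescence ratio, in both repeats, exceeds the weak agonist control mean by 3 SD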); details: DAMGO EC20, Fluo-4 calcium flux, at 1 µM; hits give high values
[4] = test system: TRPC4 beta (transient receptor potential cation channel C4), mouse; assay: positive allosteric modulators of mouse TRPC4, confirmation, cell-based, Fluo-4, HEK293 TRPC4beta/mu-opioid (AID 2555;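 active = primary screen hit whose calcium fluorescence ratio, in both repeats, exceeds the weak agonist control mean by 3 SD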); details: DAMGO EC20, Fluo-4 calcium flux, at 10 µM; hits give high values
[5] = molecular target: Short transient receptor potential channel 4 (Mus musculus) (UniProt Q9QUQ5); assay: inhibitors of mouse TRPC4 channel, confirmation, cell-based, Fluo4, HEK293 TRPC4beta/mu-opioid (AID 2636;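 active = calcium signal cut by more than 3 SD below the full-agonist control yet still positive, in both repeats and the earlier primary screen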); details: DAMGO, Fluo4 calcium flux, at 10 µM; hits give high values
Short transient receptor potential channel 4 (Mus musculus), sequence (Q9QUQ5 whole entry, looked up): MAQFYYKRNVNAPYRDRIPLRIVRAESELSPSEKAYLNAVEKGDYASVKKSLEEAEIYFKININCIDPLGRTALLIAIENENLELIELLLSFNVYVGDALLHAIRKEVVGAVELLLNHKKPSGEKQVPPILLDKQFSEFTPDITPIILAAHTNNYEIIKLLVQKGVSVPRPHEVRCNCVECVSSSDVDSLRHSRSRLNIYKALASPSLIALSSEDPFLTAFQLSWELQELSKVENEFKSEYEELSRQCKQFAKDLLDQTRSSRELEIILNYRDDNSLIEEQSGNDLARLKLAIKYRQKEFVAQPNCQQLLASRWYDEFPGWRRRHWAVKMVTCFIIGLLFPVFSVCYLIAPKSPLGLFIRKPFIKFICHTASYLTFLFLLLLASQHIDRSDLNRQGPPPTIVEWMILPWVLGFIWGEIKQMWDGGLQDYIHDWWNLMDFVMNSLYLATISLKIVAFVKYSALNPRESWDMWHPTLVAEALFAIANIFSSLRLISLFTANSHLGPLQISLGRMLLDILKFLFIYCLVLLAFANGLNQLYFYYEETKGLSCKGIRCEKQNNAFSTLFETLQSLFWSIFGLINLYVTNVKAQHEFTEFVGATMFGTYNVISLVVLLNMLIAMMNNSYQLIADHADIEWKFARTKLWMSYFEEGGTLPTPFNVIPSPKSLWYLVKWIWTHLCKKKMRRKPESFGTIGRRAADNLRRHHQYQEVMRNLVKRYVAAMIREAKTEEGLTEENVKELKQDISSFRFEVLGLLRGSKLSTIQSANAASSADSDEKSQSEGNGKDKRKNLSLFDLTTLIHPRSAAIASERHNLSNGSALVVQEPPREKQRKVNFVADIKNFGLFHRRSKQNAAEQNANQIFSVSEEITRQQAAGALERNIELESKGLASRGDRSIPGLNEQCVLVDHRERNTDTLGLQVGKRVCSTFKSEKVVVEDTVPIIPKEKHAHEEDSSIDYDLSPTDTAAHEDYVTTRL

[6] = molecular target: Short transient receptor potential channel 4 (Mus musculus) (UniProt Q9QUQ5); assay: inhibitors of mouse TRPC4 channel, confirmation, cell-based, second round, Fluo4, HEK293 TRPC4beta/mu-opioid, 1 µM (AID 2637;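 active = calcium signal ratio cut to more than 3 SD under the fully stimulated control mean yet still positive, in both repeats and the primary screen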;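 as to inhibition: percent of integrated ratio relative to wells lacking test compound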); details: Fluo4 calcium flux, DAMGO, at 1 µM; hits give high values
[7] = molecular target: Short transient receptor potential channel 4 (Mus musculus) (UniProt Q9QUQ5); assay: mouse TRPC4 channel activators, dose response, cell-based, HEK293 TRPC4/mu-opioid, Fluo-4 calcium (AID 434937;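 active = primary screen activator hit with a dose response curve and TRPC4 channel activation at any tested dose; inactive = no activation, no dose response, or not a primary hit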)
[8] = molecular target: Short transient receptor potential channel 4 (Mus musculus) (UniProt Q9QUQ5); assay: TRPC4 positive allosteric modulators, dose response, cell-based, HEK293 TRPC4/mu-opioid, Fluo-4 calcium, EC20 DAMGO (AID 434941;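 active = earlier screen potentiator hit that boosts the TRPC4 ion channel at some dose, with a dose response; inactive = no potentiation, no dose response, or not a prior hit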;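 also: calcium entry triggered by an EC20 dose of DAMGO at the co-expressed mu-opioid receptor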)
[9] = molecular target: Short transient receptor potential channel 4 (Mus musculus) (UniProt Q9QUQ5); assay: mouse TRPC4 channel inhibitors, dose response, cell-based, HEK293 TRPC4/mu-opioid, Fluo-4 calcium (AID 434942)
[10] = molecular target: Short transient receptor potential channel 6 (Mus musculus) (UniProt Q61143); assay: inhibition of mouse TRPC6 channel, confirmation, selectivity assay for TRPC4 inhibitor project, cell-based, HEK293, membrane potential dye, duplicate (AID 434948;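 active = active in primary screen and both duplicates, each dropping signal beyond three positive-control SD with fluorescence still positive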); details: HEK293 TRPC6, membrane potential dye fluorescence, at 10 µM, stimulated with maximal-effect acetylcholine; hits give high values
Short transient receptor potential channel 6 (Mus musculus), sequence (Q61143 whole entry, looked up): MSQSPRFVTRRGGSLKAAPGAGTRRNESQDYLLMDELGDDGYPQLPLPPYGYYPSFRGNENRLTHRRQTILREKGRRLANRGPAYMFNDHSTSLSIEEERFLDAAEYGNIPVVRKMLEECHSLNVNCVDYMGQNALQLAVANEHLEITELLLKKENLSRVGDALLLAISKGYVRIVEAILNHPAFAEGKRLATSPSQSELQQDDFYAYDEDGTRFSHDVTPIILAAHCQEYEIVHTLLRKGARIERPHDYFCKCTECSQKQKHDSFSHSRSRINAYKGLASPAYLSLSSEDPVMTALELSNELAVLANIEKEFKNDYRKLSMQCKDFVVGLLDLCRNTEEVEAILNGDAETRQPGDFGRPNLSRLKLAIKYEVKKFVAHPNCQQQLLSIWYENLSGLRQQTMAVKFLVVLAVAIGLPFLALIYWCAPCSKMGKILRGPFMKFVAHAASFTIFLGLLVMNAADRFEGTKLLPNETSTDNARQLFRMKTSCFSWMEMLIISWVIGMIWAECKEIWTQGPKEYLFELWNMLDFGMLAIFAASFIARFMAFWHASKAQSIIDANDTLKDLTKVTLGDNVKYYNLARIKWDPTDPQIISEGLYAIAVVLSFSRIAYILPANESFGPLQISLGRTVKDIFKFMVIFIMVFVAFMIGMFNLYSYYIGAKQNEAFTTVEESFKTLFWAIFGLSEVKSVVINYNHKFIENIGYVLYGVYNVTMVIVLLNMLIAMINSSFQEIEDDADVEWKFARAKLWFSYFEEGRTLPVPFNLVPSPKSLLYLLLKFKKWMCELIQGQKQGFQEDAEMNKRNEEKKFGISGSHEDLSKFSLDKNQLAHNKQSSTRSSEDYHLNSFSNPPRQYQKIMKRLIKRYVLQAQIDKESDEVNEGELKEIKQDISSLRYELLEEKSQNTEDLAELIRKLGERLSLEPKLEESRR

[11] = molecular target: Short transient receptor potential channel 6 (Mus musculus) (UniProt Q61143); assay: activation of mouse TRPC6 channel, confirmation, selectivity assay for TRPC4 activator project, cell-based, HEK293, membrane potential dye, duplicate (AID 434950;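 active = membrane potential signal rise above negative control mean plus 3 SD in both duplicates, also active in the earlier TRPC4 screen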;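 as to activation: 0% = buffer only wells and 100% = acetylcholine maximal-effect wells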); details: HEK293 TRPC6, membrane potential fluorescence, at 10 µM; hits give high values
[12] = molecular target: Short transient receptor potential channel 6 (Mus musculus) (UniProt Q61143); assay: TRPC6 potentiation by TRPC4 potentiator hits, confirmation, selectivity assay for TRPC4 potentiator project, HEK293 cells, membrane potential dye, duplicate (AID 434952;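 active = compound raising the membrane signal above positive-control mean plus 3 SD in both repeats, and a primary screen hit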); details: HEK293 TRPC6, membrane potential dye fluorescence, at 10 µM, maximal acetylcholine added after compound; hits give high values
[13] = molecular target: Short transient receptor potential channel 4 (Mus musculus) (UniProt Q9QUQ5); assay: calcium flux activators in TRPC4/5HT1a cells, counter-screen for TRPC4 activator project, cell-based, second counter screen, HEK293 TRPC4/5HT1a, Fluo-4 (AID 434977;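 active = calcium signal rise above buffer-control mean plus 5 SD in both duplicates, and also a hit in the primary screen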;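 as to activation: plate controls were assay buffer for no effect and maximal serotonin response for full effect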); details: Fluo-4 calcium flux, at 10 µM; hits give high values
[14] = calcium flux inhibitors in TRPC4/5HT1a cells, confirmation, counter-screen for TRPC4 inhibitor project, cell-based, second counter screen, HEK293 TRPC4/5HT1a, Fluo-4 (AID 434978;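 active = primary screen active whose calcium signal fell more than 3 SD beyond the full-serotonin control mean in both duplicate plates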;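 also: serotonin given first at submaximal then at maximal dose after compound preincubation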); details: Fluo-4 calcium flux, at 10 µM, serotonin added to trigger calcium flux; hits give high values
[15] = test system: TRPC4 (mouse), co-expressed with 5HT1a in HEK293; assay: calcium flux potentiators in TRPC4/5HT1a cells, confirmation, counter-screen for TRPC4 potentiator project, cell-based, second counter screen, HEK293 TRPC4/5HT1a, Fluo-4 (AID 434979;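 active = signal rise over 3 SD above mean of control wells given weak agonist, in both repeats and first screen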); details: Fluo-4 calcium flux, at 10 µM, serotonin added at its EC20 dose; hits give high values
[16] = calcium flux activation in mu-opioid HEK293 cells, confirmation, counter-screen for TRPC4 activator project, cell-based, HEK293 mu-opioid receptor line (AID 449723;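 active = hit in primary screen, with calcium signal over 5 SD above buffer well mean in both duplicates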;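 also: counter screen cells carry the mu-opioid receptor alone and lack TRPC4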); details: Fluo-4 calcium fluorescence, at 10 µM; hits give high values
[17] = calcium flux enhancement in mu-opioid HEK293 cells, confirmation, counter-screen for TRPC4 allosteric potentiator project, cell-based, HEK293 mu-opioid receptor line (AID 449724;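 active = calcium signal rise more than 3 SD above the low-dose agonist control mean, in both duplicate plates and the primary screen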); details: Fluo-4 calcium flux, at 10 µM, compound added before EC20 DAMGO stimulus; hits give high values

O=C(C1CC1)N1CCc2cc(S(=O)(=O)NC3CCN(Cc4ccccc4)CC3)ccc21
inactive: outcome [1] | outcome [2] | outcome [3] | outcome [4] | outcome [5] | outcome [6] | outcome [7] | outcome [8] | outcome [9] | outcome [10] | outcome [11] | outcome [12] | outcome [13] | outcome [14] | outcome [15] | outcome [16] | outcome [17]

Cc1oc(-c2ccc(Cl)cc2)nc1CN1CCC(C(=O)N2CCc3ccccc3C2)CC1
inactive: outcome [1] | outcome [2] | outcome [3] | outcome [5] | outcome [6] | outcome [7] | outcome [8] | outcome [9] | outcome [10] | outcome [11] | outcome [12] | outcome [13] | outcome [14] | outcome [16] | outcome [17]
active: potentiation [4] 16% | potentiation [15] 10.2%

CCCNc1nc2ccccc2n2c(C)nnc12
active: inhibition [5] 73% | inhibition [6] 39%
inactive: outcome [1] | outcome [2] | outcome [3] | outcome [4] | outcome [7] | outcome [8] | outcome [9] | outcome [10] | outcome [11] | outcome [12] | outcome [13] | outcome [14] | outcome [15] | outcome [16] | outcome [17]

C1CCN(c2nc(N3CCCCC3)nc(N3CCNCC3)n2)CC1
inactive: outcome [1] | outcome [2] | outcome [3] | outcome [4] | outcome [5] | outcome [6] | outcome [7] | outcome [8] | outcome [9] | outcome [10] | outcome [11] | outcome [12] | outcome [13] | outcome [14] | outcome [16] | outcome [17]
active: potentiation [15] 8.18%

NN=C1c2cc([N+](=O)[O-])ccc2-c2ccc([N+](=O)[O-])cc21
inactive: outcome [1] | outcome [2] | outcome [3] | outcome [4] | outcome [5] | outcome [6] | outcome [7] | outcome [8] | outcome [9] | outcome [10] | outcome [11] | outcome [12] | outcome [13] | outcome [14] | outcome [15] | outcome [16] | outcome [17]

CCc1c(C)nc2c(-c3ccccc3)c(C)nn2c1Nc1ccc(NC(C)=O)cc1
active: potentiation [4] 14% | potentiation [15] 74%
inactive: outcome [1] | outcome [2] | outcome [3] | outcome [5] | outcome [6] | outcome [7] | outcome [8] | outcome [9] | outcome [10] | outcome [11] | outcome [12] | outcome [13] | outcome [14] | outcome [16] | outcome [17]

CCN1CCN(c2ccc(S(=O)(=O)N3CCCCC3)cc2NC(=O)c2cc3ccccc3o2)CC1
inactive: outcome [1] | outcome [2] | outcome [3] | outcome [5] | outcome [6] | outcome [7] | outcome [8] | outcome [9] | outcome [10] | outcome [11] | outcome [12] | outcome [13] | outcome [14] | outcome [16] | outcome [17]
active: potentiation [4] 27% | potentiation [15] 24.6%

COc1ccc(Cl)c2sc(N(CCN(C)C)C(=O)CCS(=O)(=O)c3ccc(C)cc3)nc12
active: potentiation [3] 12%
inactive: outcome [1] | outcome [2] | outcome [4] | outcome [5] | outcome [6] | outcome [7] | outcome [8] | outcome [9] | outcome [10] | outcome [11] | outcome [12] | outcome [13] | outcome [14] | outcome [15] | outcome [16] | outcome [17]

COc1cc2nc(=S)n3[nH]c(CCn4nc(C)cc4C)nc3c2cc1OC
inactive: outcome [1] | outcome [2] | outcome [3] | outcome [4] | outcome [5] | outcome [6] | outcome [7] | outcome [8] | outcome [9] | outcome [10] | outcome [11] | outcome [12] | outcome [13] | outcome [14] | outcome [15] | outcome [16] | outcome [17]

CCN(CC)CCCN(C(=O)c1cccs1)c1nc(-c2ccc(OC)cc2)cs1
inactive: outcome [1] | outcome [2] | outcome [3] | outcome [4] | outcome [5] | outcome [6] | outcome [7] | outcome [8] | outcome [9] | outcome [10] | outcome [11] | outcome [12] | outcome [13] | outcome [14] | outcome [15] | outcome [16] | outcome [17]

O=C(COC(=O)c1ccccc1C(=O)N1CCN(c2ccccc2)CC1)Nc1ccc(F)cc1
inactive: outcome [1] | outcome [2] | outcome [3] | outcome [5] | outcome [6] | outcome [7] | outcome [8] | outcome [9] | outcome [10] | outcome [11] | outcome [12] | outcome [13] | outcome [14] | outcome [16] | outcome [17]
active: potentiation [4] 16% | potentiation [15] 50.1%

Cc1ccc(C)c(OCCCCN2CCNCC2)c1C
active: potentiation [4] 9% | potentiation [15] 29.4%
inactive: outcome [1] | outcome [2] | outcome [3] | outcome [5] | outcome [6] | outcome [7] | outcome [8] | outcome [9] | outcome [10] | outcome [11] | outcome [12] | outcome [13] | outcome [14] | outcome [16] | outcome [17]

CN1CCN(CCCNC(=O)CN2C(=O)COc3ccccc32)CC1
inactive: outcome [1] | outcome [2] | outcome [3] | outcome [4] | outcome [6] | outcome [7] | outcome [8] | outcome [9] | outcome [10] | outcome [11] | outcome [12] | outcome [13] | outcome [14] | outcome [15] | outcome [16] | outcome [17]
active: inhibition [5] 77%

Cc1cc(N2CCCCC2)nc(NCc2ccccc2)n1
inactive: outcome [2] | outcome [3] | outcome [4] | outcome [5] | outcome [6] | outcome [7] | outcome [8] | outcome [9] | outcome [10] | outcome [12] | outcome [14] | outcome [15] | outcome [17]
active: activation [1] 66% | activation [11] 68.5% | activation [13] 19.4% | activation [16] 29.5%

CCN(CC)c1ccc(CNc2nc3ccccc3n2CCN2CCCCC2)cc1
inactive: outcome [2] | outcome [3] | outcome [4] | outcome [5] | outcome [6] | outcome [7] | outcome [8] | outcome [9] | outcome [10] | outcome [11] | outcome [12] | outcome [13] | outcome [14] | outcome [15] | outcome [16] | outcome [17]
active: activation [1] 109%
